Details in all cases: 25 µM; exposure: 24-48 hpf
Test [1] relates to Danio rerio Tg(wt1b:EGFP) embryo, pronephros. Kind of test: glomerular separation, fold change vs DMSO control; higher = glomeruli further apart (abnormal). In outline: (§1)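 Distances and angles describing the pronephros were computed by a Fiji macro from 16 reference points set manually on maximum projections of dorsal images. These images came from dechorionated Tg(wt1b:EGFP) zebrafish embryos held in agarose-filled 96-well plates after exposure to 25 μM compound in 0.5% DMSO, in HEPES-buffered E3 with 0.003% PTU, from 24 to 48 hpf at 28.5°C. Any value more than 2 SD from the feature mean was excluded. Features are stated as fold change relative to the mean of same-day DMSO-treated embryos.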

The test system is the same in test [2]. The test can be described thus: glomerular width (mean of left and right), fold change vs DMSO control; higher = wider glomerulus. In outline: as §1
For test [3] the test system is unchanged. The test can be described thus: fraction of imaged embryos annotated as normal kidney; higher = less nephrotoxic; extreme values may be limits of the assay. In outline: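 Embryos of the Tg(wt1b:EGFP) zebrafish line were dechorionated and held in 12-well plates with 25 μM compound in 0.5% DMSO and 5 mM HEPES-buffered E3 containing 0.003% PTU, from 24 to 48 hpf at 28.5°C. Larvae were then anaesthetised with tricaine, set dorsal side up in agarose-filled 96-well plates, and their pronephroi imaged by widefield fluorescence at 470 nm over 10 z-slices. Each value is the fraction of embryos per treatment placed in the normal-kidney category after manual annotation of maximum projections.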

Test [4] shares this test system. Kind of test: pronephric angle neck segment to proximal convoluted tubule (mean of left and right), fold change vs DMSO control; higher = larger pronephric angle. The procedure, abridged: as §1

Counter-ions that a name gives are not always drawn. ± gives the standard deviation or the standard deviation of the averaged measurements.

Results on eleven compounds are retold here after the supplement of paper PMC7366291.

`CC(C)(S)C(N)C(=O)O` (racemic) [D,L-Penicillamine] yielded a glomerular separation in test [1] of 1.31 ± 0.71. Besides, in test [2], the glomerular width worked out at 1.03 ± 0.015. Moreover, in test [3], the “fraction of imaged embryos annotated as normal kidney” value (shortened to “fraction of imaged embryos annotated”) came to 0.583. In addition, the “pronephric angle neck segment” value in test [4] worked out at 0.996 ± 0.025.

On to `O=C1NCCN1c1ncc([N+](=O)[O-])s1` [Niridazole], for which, in test [1], the glomerular separation turned out to be 1.24 ± 0.57. Moreover, the glomerular width in test [2] stood at 0.867 ± 0.021. For the same compound, the “fraction of imaged embryos annotated” value in test [3] was found to be 0.833. Further, in test [4], the “pronephric angle neck segment” value worked out at 1.14 ± 0.077.

In the case of `CN(C(=O)CN(CCO)CC(=O)N(C)C(C)(C)Cc1ccccc1)C(C)(C)Cc1ccccc1` [Oxethazaine], the glomerular separation in test [1] was determined as 0.855 ± 0.18. In test [2], this compound registered a glomerular width of 1.1 ± 0.017. Besides, in test [3], the “fraction of imaged embryos annotated” value came out at 0.727. The “pronephric angle neck segment” value in test [4] stood at 0.94 ± 0.059.

On to `O=C(N/N=C/c1ccc([N+](=O)[O-])o1)c1ccc(O)cc1` [Nifuroxazide], for which the glomerular separation in test [1] was 0.916 ± 0.47. The glomerular width in test [2] stood at 1.02 ± 0.041. Besides, the “fraction of imaged embryos annotated” value in test [3] came out at 0.833. Moreover, the “pronephric angle neck segment” value in test [4] worked out at 0.964 ± 0.028.

In turn, `CC(N)CCCC(C)(C)O` (centres undefined) [Heptaminol hydrochloride] gave a glomerular separation in test [1] of 1.19 ± 0.48. In addition, in test [2], the glomerular width came to 1 ± 0.044. The “fraction of imaged embryos annotated” value in test [3] came out at 0.75. The “pronephric angle neck segment” value in test [4] came out at 0.971 ± 0.023.

As to `COc1ccc2c(c1)N(C[C@H](C)CN(C)C)c1ccccc1S2` [Methotrimeprazine maleat salt], the glomerular separation in test [1] was found to be 1.16 ± 0.65. In addition, the glomerular width in test [2] was found to be 0.993 ± 0.037. Moreover, the “fraction of imaged embryos annotated” value in test [3] was determined as 0.909. The “pronephric angle neck segment” value in test [4] worked out at 1.02 ± 0.016.

`Cc1[nH]c(=O)c(C#N)cc1-c1ccncc1` [Milrinone] yielded a glomerular separation in test [1] of 1.13 ± 0.36. Besides, the glomerular width in test [2] was 1.01 ± 0.047. The “fraction of imaged embryos annotated” value in test [3] was determined as 0.917. In test [4], the “pronephric angle neck segment” value was found to be 0.9759 ± 0.0011.

Take `O=c1[nH]c(=O)n([C@H]2C[C@H](O)[C@@H](CO)O2)cc1I` [Idoxuridine]: the glomerular separation in test [1] came to 1.12 ± 0.42. Also, the glomerular width in test [2] is 1.05 ± 0.017. Besides, the “fraction of imaged embryos annotated” value in test [3] turned out to be 0.667. The “pronephric angle neck segment” value in test [4] was 1.05 ± 0.073.

Turning to `Cc1nnc(SCC2=C(C(=O)O)N3C(=O)[C@@H](NC(=O)Cn4cnnn4)[C@H]3SC2)s1` [Cefazolin sodium salt], the glomerular separation in test [1] was 0.771 ± 0.24. The glomerular width in test [2] stood at 1.072 ± 0.008. Also, the “fraction of imaged embryos annotated” value in test [3] was 0.75. Besides, the “pronephric angle neck segment” value in test [4] amounted to 1.03 ± 0.027.

`CC(=O)CC(c1ccccc1)c1c(O)c2ccccc2oc1=O` (centres undefined) [Warfarin] returned a glomerular separation in test [1] of 1.14 ± 0.45. The compound also returned a glomerular width in test [2] of 0.797 ± 0.048. Also, the “fraction of imaged embryos annotated” value in test [3] stood at 0.333. Besides, the “pronephric angle neck segment” value in test [4] was 1.25 ± 0.027.

For the compound `O=S(=O)(O)CCS` [Mesna], the glomerular separation in test [1] was 0.716 ± 0.21. Besides, the glomerular width in test [2] was 1.07 ± 0.057. For the same compound, the “fraction of imaged embryos annotated” value in test [3] was determined as 1. For the same compound, in test [4], the “pronephric angle neck segment” value is 1.07 ± 0.047.
